Assay results taken from ChEMBL document CHEMBL3988442, “University of Dundee, Small-Polar-MMV Screening Library” (2021).
The whole screen tested about 69,000 compounds, of which about 950 (1.4%) showed an effect of 50% or more. For the sample, strong results were picked, then their nearest neighbours and some compounds at random.

These compounds were tested on Mycobacterium tuberculosis (assay: Cornell M. t heat shock assay; note: in the data most compounds retested in dose-response had high values).
Format: functional, organism-based
Parameters: dose or concentration left out as unconfirmed
For `CN(C)c1ncc(-c2cccc(C(N)=O)c2)c(C2CNCCO2)n1.Cl` (centres undefined), the “Percent Effect” value was -21.53%.
In the case of `CC(C)n1c2ccccc2c2c1cc(C(=O)N(C)C)n2C(=O)N(C)C`, the “Percent Effect” value is reported as 11.26%.
`O=C(O)C(F)(F)F.O=C1[C@H]2CN(Cc3ccco3)C[C@H]2CN1c1ccsc1` was tested, and the “Percent Effect” value was 26.88%.
For `CC(C)c1nc(N2CCC(N3CCSCC3)CC2)c2cnn(C)c2n1`, the “Percent Effect” value was -6.323%.
With `CCn1ccc(C(=O)N2CCCC2c2nnc(-c3scnc3C)o2)n1` (centres undefined) the “Percent Effect” value was -2.34%.
With `O=C(NCCCN1CCOCC1)c1ccc(-n2ccc3ccccc32)s1` the “Percent Effect” value was 14.99%.
In the case of `CC(=O)N1C[C@@H]2CC[C@H](C1)N(S(=O)(=O)c1ccc(C#N)cc1Cl)C2`, the “Percent Effect” value is reported as 12.47%.
`CSCCC1c2nc[nH]c2CCN1Cc1ccccc1C#N` (centres undefined) was tested, and the “Percent Effect” value was 12.31%.
For `Cc1ccc(C(=O)N2Cc3c(CN(C)C)nn(C)c3C2)cc1C.O=C(O)C(F)(F)F`, the “Percent Effect” value was -17.18%.
With `Cl.NCC(=O)N1CCC(c2ccnc(Nc3cc(C(F)(F)F)ccn3)n2)C1` (centres undefined) the “Percent Effect” value was -2.931%.
With `CCC(CNC(=O)c1ccccc1Br)N1CCc2ccccc2C1` (centres undefined) the “Percent Effect” value was -2.045%.
In the case of `O=C(O)C(=O)O.c1coc(CN2CCC(c3ccc4c(c3)OCO4)CC2)c1`, the “Percent Effect” value is reported as 5.355%.
For `CCNC(=O)c1ccnc(N2CCCC(COc3ccccc3C)C2)c1` (centres undefined), the “Percent Effect” value was -1.28%.
`Cc1cnn(CC2CCCN2CC(=O)Nc2cc(C(C)(C)C)no2)c1` (centres undefined) was tested, and the “Percent Effect” value was 73.93%.
With `O=C(NCC1CC2(CO1)CN(Cc1cccs1)C2)C1CCC1.O=C(O)C(F)(F)F` (centres undefined) the “Percent Effect” value was -27.85%.
With `CC(C)c1nc(CSc2nnc(-c3cccs3)n2CC(N)=O)no1` the “Percent Effect” value was 87.51%.
With `CN1CCN(C(=O)c2nnc3ccc(Cl)cc3n2)CC1` the “Percent Effect” value was 68.14%.
`CC(Cn1cccn1)NCc1csc(-c2ncccn2)n1` (centres undefined) was tested, and the “Percent Effect” value was -0.311%.
With `Cn1ccc(C(=O)Nc2nnc(-c3ccccn3)[nH]2)cc1=O` the “Percent Effect” value was 24.76%.
`Cc1noc(C)c1CCC(=O)N1CCN(CCn2cncn2)CC1` was tested, and the “Percent Effect” value was 78.74%.
With `COCc1cccc(S(=O)(=O)Nc2ncc(C)s2)c1` the “Percent Effect” value was 15.26%.
In the case of `COCC(C)NCc1nc(-c2ccc(C)cc2)c(-c2ccccn2)[nH]1` (centres undefined), the “Percent Effect” value is reported as 76.34%.
For `COc1ccc(OC)c(CN(Cc2ccco2)Cc2[nH]cnc2C)c1.O=C(O)CC(O)(CC(=O)O)C(=O)O`, the “Percent Effect” value was -22.22%.
`Cc1ccc(C(C)NC(=O)Cc2c(C)nc3cc(=O)[nH]n3c2C)s1` (centres undefined) was tested, and the “Percent Effect” value was 66.66%.
With `CCC/N=c1/c(NC(=O)NCCOC)c(O)oc2ccccc12` the “Percent Effect” value was -14.33%.
For `CCN1CCC(CNCc2c[nH]nc2C(C)(C)C)C1.Cl` (centres undefined), the “Percent Effect” value was 48.77%.
`Cc1cccc(CN2CCC(NCC3CNc4cc(C)nn4C3)CC2)c1` (centres undefined) was tested, and the “Percent Effect” value was 108.8%.
For `CC(C)CCNc1nc(C(=O)NC2CC2)cs1`, the “Percent Effect” value was 15.23%.
With `Cc1cnc(Nc2nccnc2C2CCN(C)CC2)s1` the “Percent Effect” value was 16.42%.
In the case of `OCc1ccc(CN(CCCn2ccnc2)Cc2ccncc2)o1`, the “Percent Effect” value is reported as -4.525%.
In the case of `CC(=O)Nc1c(C)noc1/C=C\c1ccc(C)c(S(=O)(=O)NC2CC2)c1`, the “Percent Effect” value is reported as 14.26%.
In the case of `Cc1noc(C)c1CS(=O)(=O)Cc1nc(C2CC2)no1`, the “Percent Effect” value is reported as 6.324%.
`COCC1CC2(CCN(c3ccccn3)CC2)CN1C(C)C.O=C(O)C(F)(F)F.O=C(O)C(F)(F)F` (centres undefined) was tested, and the “Percent Effect” value was -2.762%.
`Cc1nc(-c2cncnc2C2CCCNC2)no1.Cl.Cl` (centres undefined) was tested, and the “Percent Effect” value was -15.54%.
In the case of `CCc1nc(NCc2ccccn2)c2c(n1)c(C)nn2C`, the “Percent Effect” value is reported as -15.98%.
`CC(=O)N1CCc2c(nc(N(C)C)nc2NCCc2cccs2)C1` was tested, and the “Percent Effect” value was 53.71%.
With `Cc1cc(C(F)(F)F)nc(CNc2cc(C)nc3cc(C)nn23)n1` the “Percent Effect” value was 65.55%.
With `NC(=O)c1ccc(CNC(=O)Nc2cn[nH]c2)cc1` the “Percent Effect” value was -17.84%.
For `COc1c(CNC2CCCOc3ccccc32)c(C)nn1C` (centres undefined), the “Percent Effect” value was -2.184%.
For `CCn1ccnc1CNc1nccc(-c2c(C)nn(C)c2C)n1`, the “Percent Effect” value was 4.641%.
In the case of `CCc1c(C(=O)N2C[C@H]3CC[C@@H]2CN(c2cnccn2)C3)csc1C`, the “Percent Effect” value is reported as -16.87%.
For `CN(C)Cc1cc(=O)n2c(n1)CN(S(=O)(=O)C1CC1)CCC2.O=C(O)C(F)(F)F`, the “Percent Effect” value was 14.69%.
`O=C(O)C(F)(F)F.O=C(O)C(F)(F)F.O=C(O)C(F)(F)F.c1cncc(CN2CCC3(COCCN(C4CCOCC4)C3)C2)c1` (centres undefined) was tested, and the “Percent Effect” value was -18.23%.
With `CC(N)Cc1ccccc1Sc1ccc(O)cc1.CC(N)Cc1ccccc1Sc1ccc(O)cc1.O=C(O)C(=O)O` (centres undefined) the “Percent Effect” value was 54.17%.
For `Cc1ccc(O[C@@H]2C[C@H]3CN(c4ncc(F)cn4)CCN3C2)cc1.O=C(O)C(F)(F)F.O=C(O)C(F)(F)F`, the “Percent Effect” value was 19.77%.
For `CC(NCCn1cccn1)c1ccccc1F` (centres undefined), the “Percent Effect” value was -16.32%.
In the case of `CC(CNCc1ccc(Br)cc1)Oc1ccccn1.Cl` (centres undefined), the “Percent Effect” value is reported as -4.228%.
With `CN(C)C(=O)COCC1CN(Cc2ccco2)Cc2ncn(C)c21.O=C(O)C(F)(F)F.O=C(O)C(F)(F)F` (centres undefined) the “Percent Effect” value was 31.48%.
With `CC(C)(C)c1cc(CN2C[C@H]3CC[C@@H]2CN(Cc2ccccn2)C3)n[nH]1` the “Percent Effect” value was 99.23%.
For `N#CCCN(Cc1ccco1)C(=O)c1ccc(OCC2CC2)cc1`, the “Percent Effect” value was 14.1%.
In the case of `CCc1ccc(C(=O)N2CCN(CC(C)O)CC2)o1` (centres undefined), the “Percent Effect” value is reported as 14.22%.
With `O=C(N1CCCC1)N1Cc2nccn2CC(CN2CCCC2)C1.O=C(O)C(F)(F)F` (centres undefined) the “Percent Effect” value was -12.61%.
For `O=C1C[C@H]2CC[C@@H](CN1)N2c1cc(-c2ccccc2F)nc2ccnn12`, the “Percent Effect” value was 8.242%.
With `CCCC(=O)NC1CCc2c(ccc(=O)n2Cc2csc(C)n2)C1.O=C(O)C(F)(F)F` (centres undefined) the “Percent Effect” value was 46.41%.
With `CN(Cc1ccco1)Cc1cncc2c1CCN(Cc1ccoc1)C2.Cl.Cl.Cl` the “Percent Effect” value was -8.81%.
In the case of `Cc1sc2nc(CCN)nc(N3CCS(=O)(=O)CC3)c2c1C`, the “Percent Effect” value is reported as 12.97%.
In the case of `CN(Cc1cn2c(n1)CN(CC1CC1)CC2)Cc1ccco1.O=C(O)C(F)(F)F.O=C(O)C(F)(F)F`, the “Percent Effect” value is reported as 9.036%.
For `Cc1ccc(CN2CCOCC3(CCN(Cc4cccs4)C3)C2)o1.O=C(O)C(F)(F)F.O=C(O)C(F)(F)F` (centres undefined), the “Percent Effect” value was -11.36%.
`O=C(O)C(F)(F)F.O=C1COC2(CCN(C(=O)C3CC=CC3)CC2)CN1Cc1cccnc1` was tested, and the “Percent Effect” value was -29.72%.
